High-throughput results from PubChem.
CYP2C19 act – human CYP2C19 activators, primary screen, biochemical, luminescence; Cytochrome P450 2C19 (Homo sapiens), P33261; recombinant CYP2C19, luciferin-H EGE luminescence; stronger effect = higher value; 0 = fully inhibited enzyme, 1 = untreated enzyme; activation factor at 5 µM; 96,000 tested, under 10 active; AID 1025, 2008;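 active = activation factor of at least 2 at 5 µM in the primary screen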;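 note: 0 = wells with 2.5 mM tranylcypromine and 1 = vehicle-only wells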
Target sequence (P33261 whole entry, looked up): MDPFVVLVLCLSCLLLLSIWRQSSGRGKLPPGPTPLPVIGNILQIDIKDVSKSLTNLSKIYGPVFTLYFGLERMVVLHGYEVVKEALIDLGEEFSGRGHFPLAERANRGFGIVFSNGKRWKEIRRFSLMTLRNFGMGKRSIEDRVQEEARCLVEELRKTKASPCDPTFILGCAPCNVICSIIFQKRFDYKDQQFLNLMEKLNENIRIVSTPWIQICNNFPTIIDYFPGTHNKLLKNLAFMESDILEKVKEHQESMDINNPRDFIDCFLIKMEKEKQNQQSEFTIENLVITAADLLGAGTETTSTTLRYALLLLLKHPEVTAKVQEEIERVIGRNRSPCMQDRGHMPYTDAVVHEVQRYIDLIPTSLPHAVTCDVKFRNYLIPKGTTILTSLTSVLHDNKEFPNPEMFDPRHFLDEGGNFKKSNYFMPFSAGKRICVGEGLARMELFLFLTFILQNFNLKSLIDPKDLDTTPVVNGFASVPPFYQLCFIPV
CYP2C9 inhib – blockers of cytochrome P450 2C9 activity – biochemical, luminescence, ADME assay, primary screen | P11712 | CYP2C9 Supersomes, luciferin-H conversion | inhibition, % at 5 µM | hit rate 20% among 96,000;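 active = blocking of liver enzyme CYP2C9 beyond about 50% at 5 µM, limit read from the data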
CYP2C19 inh – blockers of cytochrome P450 2C19 activity – biochemical, luminescence, ADME assay, primary screen. P33261. CYP2C19 Supersomes, luciferin-H EGE luminescence, 30 min. inhibition, % at 5 µM. hit rate 21% among 96,000;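 active = CYP2C19 inhibition above a set limit at 5 µM in the primary screen, cut at about 50% in these data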;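 note: plate controls were negative control wells for no effect and 2.5 mM tranylcypromine positive control for full effect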
PLAP activator – PLAP enzyme activators, biochemical, luminescence, HTS; hit rate 1.2% among 96,000; purified PLAP enzyme, luminescent substrate read-out; stronger effect = higher value; activation fold at 20 µM; AID 696, 2007; Alkaline phosphatase, placental type (Homo sapiens), P05187; in the data active = activation fold above about 2
CYP2C9 act – human CYP2C9 activators, primary screen, biochemical, luminescence; activation factor at 5 µM; hit rate 1.4% among 96,000; Cytochrome P450 2C9 (Homo sapiens), P11712; AID 1024, 2008; recombinant CYP2C9, luciferin-H conversion; stronger effect = higher value; factor 1 = untreated enzyme, 0 = blocked;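 active = activation factor of 2 or more for CYP2C9 at a 5 µM dose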;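 note: 0 = sulfaphenazole-blocked wells and 1 = vehicle-only wells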
* hit, by the source's call. This is a sample that favours compounds with a hit; in the whole collection about 31% have one here.

SMILES | CYP2C19 act | CYP2C9 inhib | CYP2C19 inh | PLAP activator | CYP2C9 act
N#Cc1nc(Cc2cccc3ccccc23)oc1NCc1ccco1 | 0.6 | 40 | 43 | 1.1 | 0.6
O=C(NCCN1C(=O)C2C3C=CC(C3)C2C1=O)Nc1ccccc1 (stereo unspecified) | 0.3 | 19 | 70* | 1 | 0.8
Cc1c(C(=O)NCC2CCCO2)sc2nc(-c3ccc(F)cc3)cn12 (stereo unspecified) | 1 | 55* | -2 | 1.4 | 0.4
COc1ccc(-c2nc3c(=O)n(C)c(=O)[nH]c3n2CCc2ccccc2)cc1 | 1 | 72* | -4 | 1.1 | 0.3
O=C(OCC(=O)N1CCCCC1)c1c[nH]c(=O)[nH]c1=O | 1 | 89* | 1 | 1 | 0.1
O=C(CSc1nnnn1C1CCCCC1)Nc1cccc(NC(=O)c2ccco2)c1 | 0.3 | 77* | 69* | 0.8 | 0.2
Cc1ccc(N(C(=O)Cn2nnc3ccccc32)C(C(=O)NCc2ccco2)c2cccnc2)cc1 (stereo unspecified) | 0.3 | 6 | 65* | 1.1 | 0.9
CC(=O)Nc1ccc(S(=O)(=O)Nc2nc(CN3CCOCC3)nc3sc4c(c23)CCCC4)cc1 | 1.1 | 53* | -11 | 1.7 | 0.5
Cc1sc(NC(=O)c2ccco2)c(CN2CCC(C)CC2)c1C | 0.6 | 27 | 36 | 0.9 | 0.7
CCc1nc2sc(C)c(C)c2c(=O)n1CCO | 1.1 | -14 | -13 | 0.9 | 1.1
CCCCCOC(=O)C1[C@H]2C(=O)N(CCCOC)C[C@]23C=C[C@H]1O3 (stereo partly specified) | 1 | 0 | -3 | 1.6 | 1
O=C(O)CSc1cccc2cccc(C(=O)O)c12 | 1 | 3 | 4 | 1.3 | 1
CCOC(=O)CN(C(=O)CN1CCC(n2nnc3cc(C)ccc32)CC1)c1ccccc1 | 0.8 | 55* | 18 | 1.8 | 0.4
N#CC(c1ccc(Cl)nn1)c1ccc(Cl)cc1Cl (stereo unspecified) | 0 | 39 | 96* | 1 | 0.6
COc1ccc(NC(=O)COc2nc(N(C)C)nc(N(C)C)n2)cc1 | 1 | 0 | 2 | 1.1 | 1
CN(C)S(=O)(=O)c1ccc(N2CCCC2)c(C(=O)Nc2ccc(N3CCOCC3)cc2)c1 | 0.8 | 40 | 22 | 1.2 | 0.6
O=C(C(c1ccccc1)c1ccccc1)N1CCN(Cc2ccccn2)CC1 | 1 | 9 | 4 | 1.3 | 0.9
Cc1ccc(-c2nc3cc(NC(=O)C(C)C)ccc3o2)cc1 | 1 | -2 | -2 | 2.5* | 1
CCc1nnc(NC(=O)C2CCN(c3nc(C)cc(C)n3)CC2)s1 | 1 | 24 | -3 | 1 | 0.8
